{
  "source": "PubChem BioAssay AID1159580",
  "about": "(chemical genetic matrix, 2015)",
  "experiment": "chemical genetic growth profiling, strain panel (AID 1159580);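 further: tested at 20 µM; growth read once vehicle control cultures reached saturation at 30 °C; 1 = growth at the plate median or of vehicle wells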",
  "conditions": "growth OD",
  "note": "About 2,000 (36%) of roughly 5,500 compounds were called active. Not shown: some 18% with an inconclusive outcome. The list shows a part of the results. A number with no mark means an inactive call. No stated cut-off is given here; in the data, active means normalized growth mostly below about 0.91 (no sharp cut-off); inconclusive means no clear call, values can overlap the other calls; inactive means mostly above about 0.92.",
  "data": [
    {"smiles": "CCOC(=O)C1=C[C@]2(CC)CCCN3CCc4c(n1c1ccccc41)[C@@H]32", "values": [
      {"measurement": "normalized growth", "setting": "S. cerevisiae deletion strains, locus YKL009W, strain mrt4, stronger effect = lower value", "value": 0.964},
      {"measurement": "normalized growth", "setting": "S. cerevisiae deletion strains, locus YKL068W, stronger effect = lower value", "value": 0.988},
      {"measurement": "normalized growth", "setting": "S. cerevisiae deletion strains, locus YKL085W, strain MDH1 (second series), stronger effect = lower value", "value": 0.992},
      {"measurement": "normalized growth", "setting": "S. cerevisiae deletion strains, locus YKL085W, strain MDH1, stronger effect = lower value", "value": 0.992},
      {"measurement": "normalized growth", "setting": "S. cerevisiae deletion strains, locus YKL160W, strain elf1, stronger effect = lower value", "value": 1.03},
      {"measurement": "normalized growth", "setting": "S. cerevisiae deletion strains, locus YKL190W, strain CNB1, stronger effect = lower value", "value": 0.982},
      {"measurement": "normalized growth", "setting": "S. cerevisiae deletion strains, locus YKR001C, strain vps1, stronger effect = lower value", "value": 0.933},
      {"measurement": "normalized growth", "setting": "S. cerevisiae deletion strains, locus YKR026C, strain gcn3, stronger effect = lower value", "value": 1.01},
      {"measurement": "normalized growth", "setting": "S. cerevisiae deletion strains, locus YKR091W, strain srl3, stronger effect = lower value", "value": 1.01},
      {"measurement": "normalized growth", "setting": "S. cerevisiae deletion strains, locus YLL001W, strain dnm1, stronger effect = lower value", "value": 1.03},
      {"measurement": "normalized growth", "setting": "S. cerevisiae deletion strains, locus YLL026W, stronger effect = lower value", "value": 1.02},
      {"measurement": "normalized growth", "setting": "S. cerevisiae deletion strains, locus YLL041C, strain sdh2, stronger effect = lower value", "value": 1.02},
      {"measurement": "normalized growth", "setting": "S. cerevisiae deletion strains, locus YLR027C, strain aat2, stronger effect = lower value", "value": 1.02},
      {"measurement": "normalized growth", "setting": "S. cerevisiae deletion strains, locus YLR039C, strain RIC1, stronger effect = lower value", "value": 0.924},
      {"measurement": "normalized growth", "setting": "S. cerevisiae deletion strains, locus YLR058C, strain SHM2, stronger effect = lower value", "value": 0.963},
      {"measurement": "normalized growth", "setting": "S. cerevisiae deletion strains, locus YLR102C, strain apc9, stronger effect = lower value", "value": 0.969},
      {"measurement": "normalized growth", "setting": "S. cerevisiae deletion strains, locus YLR113W, strain HOG1, stronger effect = lower value", "value": 1.01},
      {"measurement": "normalized growth", "setting": "S. cerevisiae deletion strains, locus YLR221C, strain rsa3, stronger effect = lower value", "value": 1.02},
      {"measurement": "normalized growth", "setting": "S. cerevisiae deletion strains, locus YLR258W, strain gsy2, stronger effect = lower value", "value": 1.02},
      {"measurement": "normalized growth", "setting": "S. cerevisiae deletion strains, locus YLR262C, strain YPT6 (second series), stronger effect = lower value", "value": 0.996},
      {"measurement": "normalized growth", "setting": "S. cerevisiae deletion strains, locus YLR262C, strain YPT6, stronger effect = lower value", "value": 0.852},
      {"measurement": "normalized growth", "setting": "S. cerevisiae deletion strains, locus YLR268W, strain sec22, stronger effect = lower value", "value": 0.923},
      {"measurement": "normalized growth", "setting": "S. cerevisiae deletion strains, locus YLR320W, strain mms22, stronger effect = lower value", "value": 0.986},
      {"measurement": "normalized growth", "setting": "S. cerevisiae deletion strains, locus YLR330W, strain CHS5, stronger effect = lower value", "value": 0.992},
      {"measurement": "normalized growth", "setting": "S. cerevisiae deletion strains, locus YLR342W, strain FKS1 (second series), stronger effect = lower value", "value": 0.928},
      {"measurement": "normalized growth", "setting": "S. cerevisiae deletion strains, locus YLR342W, strain FKS1, stronger effect = lower value", "value": 1.01},
      {"measurement": "normalized growth", "setting": "S. cerevisiae deletion strains, locus YLR357W, strain rsc2, stronger effect = lower value", "value": 1.07},
      {"measurement": "normalized growth", "setting": "S. cerevisiae deletion strains, locus YLR370C, strain arc18, stronger effect = lower value", "value": 1.02},
      {"measurement": "normalized growth", "setting": "S. cerevisiae deletion strains, locus YLR371W, strain rom2, stronger effect = lower value", "value": 0.985},
      {"measurement": "normalized growth", "setting": "S. cerevisiae deletion strains, locus YLR384C, strain iki3, stronger effect = lower value", "value": 1.04},
      {"measurement": "normalized growth", "setting": "S. cerevisiae deletion strains, locus YLR418C, strain cdc73, stronger effect = lower value", "value": 0.915},
      {"measurement": "normalized growth", "setting": "S. cerevisiae deletion strains, locus YML016C, strain PPZ1, stronger effect = lower value", "value": 0.985},
      {"measurement": "normalized growth", "setting": "S. cerevisiae deletion strains, locus YML032C, strain rad52, stronger effect = lower value", "value": 0.95},
      {"measurement": "normalized growth", "setting": "S. cerevisiae deletion strains, locus YML120C, strain ndi1, stronger effect = lower value", "value": 1.01},
      {"measurement": "normalized growth", "setting": "S. cerevisiae deletion strains, locus YML124C, strain tub3, stronger effect = lower value", "value": 0.979},
      {"measurement": "normalized growth", "setting": "S. cerevisiae deletion strains, locus YMR058W, strain fet3, stronger effect = lower value", "value": 1.02},
      {"measurement": "normalized growth", "setting": "S. cerevisiae deletion strains, locus YMR078C, strain ctf18, stronger effect = lower value", "value": 0.977},
      {"measurement": "normalized growth", "setting": "S. cerevisiae deletion strains, locus YMR125W, strain sto1, stronger effect = lower value", "value": 1.02},
      {"measurement": "normalized growth", "setting": "S. cerevisiae deletion strains, locus YMR129W, stronger effect = lower value", "value": 1.02},
      {"measurement": "normalized growth", "setting": "S. cerevisiae deletion strains, locus YMR205C, strain PFK2, stronger effect = lower value", "value": 0.995},
      {"measurement": "normalized growth", "setting": "S. cerevisiae deletion strains, locus YMR223W, strain ubp8, stronger effect = lower value", "value": 0.961},
      {"measurement": "normalized growth", "setting": "S. cerevisiae deletion strains, locus YMR231W, strain pep5, stronger effect = lower value", "value": 1.02},
      {"measurement": "normalized growth", "setting": "S. cerevisiae deletion strains, locus YMR263W, strain SAP30, stronger effect = lower value", "value": 0.987},
      {"measurement": "normalized growth", "setting": "S. cerevisiae deletion strains, locus YMR307W, strain GAS1, stronger effect = lower value", "value": 1.01},
      {"measurement": "normalized growth", "setting": "S. cerevisiae deletion strains, locus YNL067W, strain RPL9B, stronger effect = lower value", "value": 0.949},
      {"measurement": "normalized growth", "setting": "S. cerevisiae deletion strains, locus YNL071W, strain lat1, stronger effect = lower value", "value": 1.01},
      {"measurement": "normalized growth", "setting": "S. cerevisiae deletion strains, locus YNL128W, strain TEP1, stronger effect = lower value", "value": 0.988},
      {"measurement": "normalized growth", "setting": "S. cerevisiae deletion strains, locus YNL183C, strain NPR1, stronger effect = lower value", "value": 0.947},
      {"measurement": "normalized growth", "setting": "S. cerevisiae deletion strains, locus YNL209W, strain ssb2, stronger effect = lower value", "value": 1.05},
      {"measurement": "normalized growth", "setting": "S. cerevisiae deletion strains, locus YNL233W, strain BNI4, stronger effect = lower value", "value": 0.931},
      {"measurement": "normalized growth", "setting": "S. cerevisiae deletion strains, locus YNL248C, strain rpa49, stronger effect = lower value", "value": 1.05},
      {"measurement": "normalized growth", "setting": "S. cerevisiae deletion strains, locus YNL250W, strain rad50, stronger effect = lower value", "value": 0.978},
      {"measurement": "normalized growth", "setting": "S. cerevisiae deletion strains, locus YNL271C, strain bni1, stronger effect = lower value", "value": 0.981},
      {"measurement": "normalized growth", "setting": "S. cerevisiae deletion strains, locus YNL298W, strain CLA4, stronger effect = lower value", "value": 0.98},
      {"measurement": "normalized growth", "setting": "S. cerevisiae deletion strains, locus YNL307C, strain MCK1, stronger effect = lower value", "value": "0.879 (active)"},
      {"measurement": "normalized growth", "setting": "S. cerevisiae deletion strains, locus YNL322C, strain KRE1 (second series), stronger effect = lower value", "value": 1.02},
      {"measurement": "normalized growth", "setting": "S. cerevisiae deletion strains, locus YNL322C, strain KRE1, stronger effect = lower value", "value": 0.986},
      {"measurement": "normalized growth", "setting": "S. cerevisiae deletion strains, locus YNR049C, strain mso1, stronger effect = lower value", "value": 1.02},
      {"measurement": "normalized growth", "setting": "S. cerevisiae deletion strains, locus YNR052C, strain pop2, stronger effect = lower value", "value": 0.979},
      {"measurement": "normalized growth", "setting": "S. cerevisiae deletion strains, locus YOL006C, strain TOP1, stronger effect = lower value", "value": 0.803},
      {"measurement": "normalized growth", "setting": "S. cerevisiae deletion strains, locus YOL012C, strain htz1", "value": 0.935},
      {"measurement": "normalized growth", "setting": "S. cerevisiae deletion strains, locus YOL147C, strain pex11, stronger effect = lower value", "value": 0.984},
      {"measurement": "normalized growth", "setting": "S. cerevisiae deletion strains, locus YOR001W, strain rrp6, stronger effect = lower value", "value": 1.02},
      {"measurement": "normalized growth", "setting": "S. cerevisiae deletion strains, locus YOR061W, strain CKA2, stronger effect = lower value", "value": 0.964},
      {"measurement": "normalized growth", "setting": "S. cerevisiae deletion strains, locus YOR069W, strain VPS5, stronger effect = lower value", "value": 0.986},
      {"measurement": "normalized growth", "setting": "S. cerevisiae deletion strains, locus YOR070C, strain gyp1, stronger effect = lower value", "value": 1.01},
      {"measurement": "normalized growth", "setting": "S. cerevisiae deletion strains, locus YOR080W, strain dia2, stronger effect = lower value", "value": 1.03},
      {"measurement": "normalized growth", "setting": "S. cerevisiae deletion strains, locus YOR083W, strain WHI5, stronger effect = lower value", "value": 1.01},
      {"measurement": "normalized growth", "setting": "S. cerevisiae deletion strains, locus YOR106W, strain vam3, stronger effect = lower value", "value": 1.04},
      {"measurement": "normalized growth", "setting": "S. cerevisiae deletion strains, locus YOR136W, strain idh2, stronger effect = lower value", "value": 0.978},
      {"measurement": "normalized growth", "setting": "S. cerevisiae deletion strains, locus YOR144C, strain elg1, stronger effect = lower value", "value": 0.994},
      {"measurement": "normalized growth", "setting": "S. cerevisiae deletion strains, locus YOR184W, strain ser1, stronger effect = lower value", "value": "0.859 (active)"},
      {"measurement": "normalized growth", "setting": "S. cerevisiae deletion strains, locus YOR231W, strain MKK1, stronger effect = lower value", "value": 1.02},
      {"measurement": "normalized growth", "setting": "S. cerevisiae deletion strains, locus YOR265W, strain rbl2, stronger effect = lower value", "value": 1.02},
      {"measurement": "normalized growth", "setting": "S. cerevisiae deletion strains, locus YOR270C, strain vph1, stronger effect = lower value", "value": 0.957},
      {"measurement": "normalized growth", "setting": "S. cerevisiae deletion strains, locus YOR290C, strain snf2, stronger effect = lower value", "value": 1.01},
      {"measurement": "normalized growth", "setting": "S. cerevisiae deletion strains, locus YOR316C, strain cot1, stronger effect = lower value", "value": 0.974},
      {"measurement": "normalized growth", "setting": "S. cerevisiae deletion strains, locus YPL051W, strain arl3, stronger effect = lower value", "value": 1.01},
      {"measurement": "normalized growth", "setting": "S. cerevisiae deletion strains, locus YPL055C, strain LGE1, stronger effect = lower value", "value": 0.887},
      {"measurement": "normalized growth", "setting": "S. cerevisiae deletion strains, locus YPL078C, strain atp4, stronger effect = lower value", "value": 1.01},
      {"measurement": "normalized growth", "setting": "S. cerevisiae deletion strains, locus YPL106C, strain sse1, stronger effect = lower value", "value": 1.03},
      {"measurement": "normalized growth", "setting": "S. cerevisiae deletion strains, locus YPL240C, strain hsp82, stronger effect = lower value", "value": 1.04},
      {"measurement": "normalized growth", "setting": "S. cerevisiae deletion strains, locus YPL256C, strain CLN2, stronger effect = lower value", "value": 0.999},
      {"measurement": "normalized growth", "setting": "S. cerevisiae deletion strains, locus YPR119W, strain clb2, stronger effect = lower value", "value": 0.986},
      {"measurement": "normalized growth", "setting": "S. cerevisiae deletion strains, locus YPR141C, strain kar3, stronger effect = lower value", "value": 0.986},
      {"measurement": "normalized growth", "setting": "S. cerevisiae deletion strains, locus YPR163C, strain tif3, stronger effect = lower value", "value": 0.936},
      {"measurement": "normalized growth", "setting": "S. cerevisiae deletion strains, locus YPR167C, strain met16, stronger effect = lower value", "value": 0.989},
      {"measurement": "normalized growth", "setting": "S. cerevisiae deletion strains, strain wtn01, stronger effect = lower value", "value": 0.993},
      {"measurement": "normalized growth", "setting": "S. cerevisiae strains, strain wild type, stronger effect = lower value", "value": 0.974}
    ]}
  ]
}
